# Test system: HEK293 WT BDD-FVIII-Gluc
# Assay: secreted FVIII-Gluc luciferase Z-score vs DMSO control; higher = more FVIII-Gluc secretion
# Conditions: 5 µM
# Protocol: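 Natural plant-compound library (480 compounds, ST catalogue IDs) screened on HEK293 cells stably expressing WT BDD-FVIII-Gaussia luciferase fusion at 5 µM. Secreted Gluc activity in the medium is given as a Z-score relative to DMSO controls.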
row,Structure (SMILES),secreted FVIII-Gluc luciferase Z-score
1,O=c1cc[nH]c(=S)[nH]1,0.275
2,COC(=O)[C@H]1[C@H]2C[C@H]3c4[nH]c5ccccc5c4CCN3C[C@H]2CC[C@@H]1O,-0.252
3,C=CC(C)(O)CCC=C(C)C (stereo unspecified),-0.395
4,COc1cccc2oc(-c3ccc(O)cc3)cc(=O)c12,1.3
5,COc1cc([C@@H]2c3cc4c(cc3C(OC3OC5COC(C)OC5C(O)C3O)C3COC(=O)[C@@H]32)OCO4)cc(OC)c1O (stereo partly specified),-6.37
6,COc1cc2ccc(=O)oc2c(O)c1OCC=C(C)C,-0.0513
7,C[C@H]1c2ccoc2CC2[C@H]1CCC1[C@@](C)(CC(=O)O)CCC[C@]21C (stereo partly specified),0.392
8,O=c1c(O)c(-c2ccc(O)cc2O)oc2cc(O)cc(O)c12,0.571
9,CCC12CCCN3CCc4c(n(c5ccccc45)C(O)(C(=O)OC)C1)C32 (stereo unspecified),0.301
10,O=c1c(O)c(-c2cc(O)c(O)c(O)c2)oc2cc(O)cc(O)c12,0.93
11,CC(=O)Oc1cc(OC(C)=O)c2c(=O)cc(-c3ccc(OC(C)=O)c(OC(C)=O)c3)oc2c1,0.33

# From the supplement of paper PMC12024529
